Assay outcomes: PubChem, several laboratories
The list is not random: actives were taken first. Their share in the collection is about 0.5%.
E coli growth-1: E. coli growth inhibition, primary screen, OD600. OD600 absorbance (test concentration not listed). Escherichia coli growth, 23 h; stronger effect = lower value. hit rate 0.21% among 330,000. AID 1053175, 2014;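 active = OD600 absorbance below the run mean of sample wells minus 3.6 SD, in any replicate, cut at about 0.56 in these data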
phage Ecoli inh: growth loss of phage-infected E. coli, primary screen, RecBCD inhibitor project, absorbance, with phage, HTS; hit rate 0.26% among 360,000; AID 651602, 2012; inhibition, % at 11.9 µM; in the data active = inhibition above about 11%
E coli growth-2: E. coli V3065 growth inhibition, primary screen, counter-screen for AddAB inhibitor project, absorbance, OD600. 18 h. inhibition, % at 11.9 µM. hit rate 0.27% among 330,000;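 active = inhibition above the campaign's mean inhibition across all tested compounds plus 3 SD, cut at about 9.9% in these data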;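 also: uninfected addAB+ strain grown without phage in ampicillin broth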
Tat transport: E. coli Tat export inhibitors, primary screen, MC4100, TorA-mCherry reporter, fluorescence, single point; inhibition, % at 10 µM; hit rate 0.036% among 340,000; AID 488895, 2010;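 active = mean replicate inhibition at least 50% and at least half of replicates individually reaching 50%; inconclusive = only one of the two criteria met; inactive = neither criterion met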;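 also: exported cargo escapes ClpAP degradation while cytoplasmic cargo is degraded and loses fluorescence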
AddAB inh: growth inhibition of E. coli expressing H. pylori AddAB, primary screen, AddAB inhibitor project, absorbance | inhibition, % at 11.9 µM | hit rate 0.29% among 330,000; in the data active = inhibition above about 12%
RecBCD conf: growth loss of phage-infected RecBCD+ E. coli, confirmation, RecBCD inhibitor project, absorbance, E. coli V66, T4 gene 2 phage; shares compounds with phage Ecoli inh; E. coli V66 + T4 2- phage, growth OD; inhibition, % at 11.9 µM; hit rate 45% among 890;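 active = mean inhibition over triplicates exceeding the hit threshold derived in the original primary screen, cut at about 11% in these data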
Ecoli viability: E. coli viability inhibition, counter-screen for RecBCD inhibitor project, absorbance, high throughput | AID 651983, 2013 | absorbance (OD) growth | shares compounds with phage Ecoli inh | hit rate 29% among 890 | inhibition, % at 11.9 µM; in the data active = inhibition above about 20%;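 also: E. coli strain V66 grown with compound alone and no phage infection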
AddAB phage OD: growth loss of phage-infected AddAB-carrying E. coli, confirmation, counter-screen for RecBCD inhibitor project, absorbance, E. coli V3065, T4 phage | shares compounds with phage Ecoli inh | E. coli expressing H. pylori AddAB + T4 phage, OD growth; gene 2 mutant T4, recBCD-deleted host | inhibition, % at 11.9 µM | hit rate 45% among 890 | AID 651984, 2013;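 active = mean inhibition above the solvent-only control wells' mean plus 3 SD, cut at about 22% in these data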;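 also: higher means less bacterial growth from phage killing when AddAB is blocked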
Of the large screens only hits and unclear results are named; the others gave an inactive call (follow-up assays come after a bar, where shown).

CN(CC(Cc1ccccc1)N(CC(Cc1cccc2ccccc12)N(CCc1ccccc1)N=O)N=O)N=O (stereo not drawn)	none (no result: phage Ecoli inh, E coli growth-2, Tat transport, AddAB inh)
O=C(Oc1c(CN2CCOCC2)cc(Cl)c2cccnc12)c1cccs1	none
COc1ccc(C2C=CCN(C(=O)Oc3ccc(C(F)(F)F)cc3)CC(=O)N2Cc2ccc(F)cc2)cc1 (stereo not drawn)	none (no result: phage Ecoli inh, E coli growth-2, Tat transport, AddAB inh)
O=C(Nc1ccccn1)C(c1ccccc1)c1ccccc1	phage Ecoli inh 11.9 (no result: E coli growth-1, E coli growth-2, Tat transport, AddAB inh) | RecBCD conf inactive | Ecoli viability inactive | AddAB phage OD inactive
NS(=O)(=O)c1ccc(NC(=S)Nc2ccc(S(=O)(=O)Nc3nccs3)cc2)cc1	phage Ecoli inh 11.4 (no result: E coli growth-1, E coli growth-2, Tat transport, AddAB inh) | RecBCD conf inactive | Ecoli viability inactive | AddAB phage OD inactive
CCN1C(=O)C2CCC3C(=NOC(C)c4cn(C(CO)Cc5ccccc5)nn4)CC(O)C(O)C3C2C1=O (stereo not drawn)	none (no result: phage Ecoli inh, E coli growth-2, Tat transport, AddAB inh)
O=S1(=O)CCOC2Cc3ccccc3C2N1Cc1cccc(Cl)c1 (stereo not drawn)	none (no result: phage Ecoli inh, E coli growth-2, Tat transport, AddAB inh)
Cc1ccc2ccc(C(Nc3ccccn3)c3ccccc3)c(O)c2n1 (stereo not drawn)	none
O=C(NC(Cc1ccccc1)C(=O)OCc1ccccc1)c1nc[nH]c1C(=O)N1CCNCC1 (stereo not drawn)	none (no result: phage Ecoli inh, E coli growth-2, Tat transport, AddAB inh)
O=C(Nc1ccc(F)cc1)Nc1cc(OCC(F)(F)F)cc(OCC(F)(F)F)c1	phage Ecoli inh 12 | RecBCD conf inactive | Ecoli viability inactive | AddAB phage OD inactive
CC(C)NC(=O)N(C)CC1Oc2ccc(NS(=O)(=O)c3ccc(F)cc3)cc2C(=O)N(C(C)CO)CC1C (stereo not drawn)	none (no result: phage Ecoli inh, E coli growth-2, Tat transport, AddAB inh)
NC(=S)NN=Cc1nccc2c(C(F)(F)C(F)(F)C(F)(F)F)cccc12	phage Ecoli inh 14.6 (no result: E coli growth-1, E coli growth-2, Tat transport, AddAB inh) | RecBCD conf inactive | Ecoli viability inactive | AddAB phage OD inactive
CC(=NNc1nc2ccccc2o1)c1cc2ccccc2cn1	phage Ecoli inh 11.7 (no result: E coli growth-1, E coli growth-2, AddAB inh) | RecBCD conf inactive | Ecoli viability inactive | AddAB phage OD inactive
CC(=NN1CC(=O)NC1=O)c1ccc([N+](=O)[O-])o1	E coli growth-1 0.13, phage Ecoli inh 50 (no result: E coli growth-2, AddAB inh) | RecBCD conf 24 | Ecoli viability 44 | AddAB phage OD 103
C[C@@H]1CN(c2c(F)c(F)c3c(=O)c(C(=O)O)cn(C4CC4)c3c2F)C[C@H](C)N1	E coli growth-1 0.067, phage Ecoli inh 98, Tat transport 68 (no result: E coli growth-2, AddAB inh) | RecBCD conf 103 | Ecoli viability 105 | AddAB phage OD 104
c1ccc(Nc2ccccc2Nc2ccccn2)nc1	none
Oc1ccc(N=Nc2ccc3c(c2)OCCO3)c2cccnc12	phage Ecoli inh 15 | RecBCD conf inactive | Ecoli viability inactive | AddAB phage OD inactive
CC1CN(C(C)CO)C(=O)c2cc(NC(=O)c3ccncc3)ccc2OC1CN(C)C(=O)Nc1ccccc1 (stereo not drawn)	none (no result: phage Ecoli inh, E coli growth-2, Tat transport, AddAB inh)
O=C(Nc1cc([N+](=O)[O-])c2[nH]c(=O)c3ccccc3c2c1)C(F)(F)F	phage Ecoli inh 13.7 (no result: E coli growth-1, E coli growth-2, AddAB inh) | RecBCD conf 11.9 | Ecoli viability inactive | AddAB phage OD 95.7
Cc1cn([C@H]2C=C[C@@H](CO)O2)c(=O)[nH]c1=O	phage Ecoli inh 22 | RecBCD conf 16 | Ecoli viability inactive | AddAB phage OD 51
COc1ccc(C)cc1N=Nc1ccc(O)c2ncccc12	phage Ecoli inh 18 (no result: E coli growth-2, AddAB inh) | RecBCD conf inactive | Ecoli viability inactive | AddAB phage OD inactive
CC=C(C)C(=O)OC1CC(C)(C)CC2C3=CCC4[C@@]5(C)CCC(OC6OC(C(=O)O)C(O)C(OC7OCC(O)C(O)C7OC7OC(CO)C(O)C(O)C7O)C6OC6OC(CO)C(O)C(O)C6O)[C@@](C)(CO)C5CC[C@]4(C)[C@]3(C)CC(O)[C@@]12CO (stereo partly drawn)	none (no result: phage Ecoli inh, E coli growth-2, Tat transport, AddAB inh)
COc1cccc(N2C(CC(C)=O)c3ccccc3S2(=O)=O)c1 (stereo not drawn)	none (no result: phage Ecoli inh, E coli growth-2, Tat transport, AddAB inh)
Cc1ccnc(NC(c2ccccc2)c2ccc3cccnc3c2O)c1 (stereo not drawn)	phage Ecoli inh 17 (no result: E coli growth-2, AddAB inh) | RecBCD conf inactive | Ecoli viability inactive | AddAB phage OD inactive
CN(C)CCCNC(=O)c1ccc(-c2cc(O)c3ncccc3c2)cc1	none
CC(=O)c1ccc(NC(=O)c2ccc([N+](=O)[O-])o2)cc1	E coli growth-1 0.474, phage Ecoli inh 16.8 (no result: E coli growth-2, AddAB inh) | RecBCD conf 11.3 | Ecoli viability inactive | AddAB phage OD 65.7
CC(NC(=O)C1CCCCC1)C(c1cccs1)N1CCOCC1 (stereo not drawn)	phage Ecoli inh 97 | RecBCD conf inactive | Ecoli viability inactive | AddAB phage OD inactive
Cc1cn(C2CC(O)C(O)C(CO)O2)c(=O)[nH]c1=O (stereo not drawn)	none (no result: E coli growth-1, E coli growth-2, Tat transport, AddAB inh)
O=c1ncccn1C1OC(CO)C(O)C1O (stereo not drawn)	phage Ecoli inh 96 (no result: E coli growth-1, E coli growth-2, Tat transport, AddAB inh) | RecBCD conf 93 | Ecoli viability 101 | AddAB phage OD 98
CC(=O)c1cccc(NC(=O)CSc2ccc(-c3ccccn3)nn2)c1	phage Ecoli inh 11 | RecBCD conf inactive | Ecoli viability inactive | AddAB phage OD inactive
Fc1ccc(NC(=S)NCc2ccccc2)cc1	none
CCN1CCN(c2ccc(S(=O)(=O)N3CCCCC3)cc2NC(=O)c2ccc([N+](=O)[O-])o2)CC1	none
CCC(=O)Nc1ccc2nc(C)n(CC(=O)Nc3ccccc3)c(=O)c2c1	none
CC(C)[C@H](CN1CCC[C@H]1CN1C(N)=NC[C@@H]1Cc1ccccc1)N1C[C@@H](Cc2ccccc2)N(CCc2ccc(Cl)c(Cl)c2)C1=N	none (no result: E coli growth-1, phage Ecoli inh)
CC1CN(C(C)CO)C(=O)c2cccc(NC(=O)c3ccncc3)c2OC1CN(C)C (stereo not drawn)	none (no result: phage Ecoli inh, E coli growth-2, Tat transport, AddAB inh)
O=C(CC1CCCC1)NNC(=O)c1ccccc1O	none (no result: E coli growth-1, E coli growth-2, Tat transport, AddAB inh)
O=C(N/N=C/c1cc2c3c(c1O)CCCN3CCC2)c1ccccc1O	phage Ecoli inh 24.9 (no result: E coli growth-1, E coli growth-2, AddAB inh) | RecBCD conf inactive | Ecoli viability inactive | AddAB phage OD inactive
CCOC(=O)C1C2COc3ccccc3C2N2C(=O)c3cc(OC)ccc3NC(=O)[C@@]12C (stereo partly drawn)	none (no result: phage Ecoli inh, E coli growth-2, Tat transport, AddAB inh)
Nc1nc(N)c2cc(CNc3ccc(Cl)c(Cl)c3)ccc2n1	phage Ecoli inh 57.6 (no result: E coli growth-1, E coli growth-2, Tat transport, AddAB inh) | RecBCD conf 41.2 | Ecoli viability 36.3 | AddAB phage OD 72.9
CC(C)(C)c1nnc(N/N=C/c2cc(Br)ccc2O)n(N)c1=O	phage Ecoli inh 12 (no result: E coli growth-1) | RecBCD conf inactive | Ecoli viability inactive | AddAB phage OD 28
COC(=O)c1ccc2c(c1O)C(=O)c1ccccc1C2=O	none
O=C1c2ccccc2NC(c2ccc(Cl)cc2Cl)N1O (stereo not drawn)	phage Ecoli inh 12, Tat transport inconclusive | RecBCD conf inactive | Ecoli viability inactive | AddAB phage OD inactive
O=[N+]([O-])c1ccc(NC(=S)NCCc2ccc(Cl)cc2)cc1	phage Ecoli inh 13, E coli growth-2 11 | RecBCD conf inactive | Ecoli viability inactive | AddAB phage OD inactive
